Screens from PubChem.
CHT block = inhibitors of human choline transporter CHT; CHT-expressing cells, membrane potential dye, choline response; hits give low values; B-score at 10 µM; 0.86% of 310,000 active; AID 488975;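 active = B-score over 3 SD under the library average, and starting fluorescence ratio not unusually high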;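 also: choline stimulus applied at its EC90 after an EC20 pre-addition; B-score computed on integrated fluorescence ratio after choline addition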
TMEM16A act = activators or potentiators of mouse TMEM16A chloride channel | AID 623877 | B-score at 10 µM | Q8BHY3 | 0.3% of 340,000 active | HEK293 TMEM16A/YFP-H148Q/I152L, iodide quench fluorescence; hits give low values;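 active = fluorescence-ratio B-score plate-corrected deviation score at least 3 library SD below zero, with starting fluorescence score within 5 deviations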;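 also: channel opened by trigger with iodide after compound preincubation; score built on the fluorescence ratio of max minus min over baseline; more negative score means more quench and so TMEM16A activation or potentiation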
Target sequence (Q8BHY3 whole entry, looked up): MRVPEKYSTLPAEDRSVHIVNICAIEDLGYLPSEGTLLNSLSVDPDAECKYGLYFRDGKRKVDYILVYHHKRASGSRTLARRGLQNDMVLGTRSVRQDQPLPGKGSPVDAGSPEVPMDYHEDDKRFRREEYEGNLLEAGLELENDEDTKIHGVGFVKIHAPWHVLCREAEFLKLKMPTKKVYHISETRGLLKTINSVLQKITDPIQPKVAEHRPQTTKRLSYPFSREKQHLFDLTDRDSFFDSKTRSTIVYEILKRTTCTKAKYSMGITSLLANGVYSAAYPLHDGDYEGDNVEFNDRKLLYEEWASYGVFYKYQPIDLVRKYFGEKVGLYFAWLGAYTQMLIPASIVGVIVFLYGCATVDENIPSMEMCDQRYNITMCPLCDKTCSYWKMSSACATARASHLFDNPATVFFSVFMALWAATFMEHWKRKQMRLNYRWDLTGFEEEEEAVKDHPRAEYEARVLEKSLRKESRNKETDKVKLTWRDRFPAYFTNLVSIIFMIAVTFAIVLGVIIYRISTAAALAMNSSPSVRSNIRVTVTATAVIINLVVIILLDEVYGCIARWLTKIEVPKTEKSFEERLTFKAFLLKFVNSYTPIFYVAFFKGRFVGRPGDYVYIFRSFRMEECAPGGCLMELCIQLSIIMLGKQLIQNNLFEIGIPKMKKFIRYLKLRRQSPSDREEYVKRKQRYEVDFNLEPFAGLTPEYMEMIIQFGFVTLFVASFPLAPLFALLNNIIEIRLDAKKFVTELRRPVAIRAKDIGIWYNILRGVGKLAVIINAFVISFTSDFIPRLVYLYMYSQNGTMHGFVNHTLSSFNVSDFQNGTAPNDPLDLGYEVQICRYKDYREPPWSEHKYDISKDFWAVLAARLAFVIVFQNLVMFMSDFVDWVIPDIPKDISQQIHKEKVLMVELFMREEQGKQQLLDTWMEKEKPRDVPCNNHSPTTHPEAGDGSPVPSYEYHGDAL
CHT PAM = human CHT allosteric activation | Q9GZV3 | CHT-expressing cells, membrane potential dye, choline EC20; hits give high values; LV-AA mutant CHT in HEK293 cells | B-score at 10 µM | 0.49% of 310,000 active | AID 488977;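 active = initial fluorescence not abnormally high and integrated response B-score, plate-corrected, over 3 SD above library mean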
TMEM16A inh = blocks the mouse calcium-activated chloride channel TMEM16A; Q8BHY3; HEK293 TMEM16A/YFP iodide influx fluorescence, ionomycin; normalized B-score (activity score, 25-100; higher = stronger inhibition) at 10 µM; 1.2% of 310,000 active;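 active = ratio plate-corrected score three or more library SD toward inhibition, starting fluorescence score within five deviations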;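 also: score derived from kinetic fluorescence span divided by baseline fluorescence per well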
CHT act confirm = confirmation of human choline transporter (CHT) activators | shares compounds with CHT PAM | CHT-expressing cells, membrane potential dye fluorescence (FDSS); % of choline EC20–EC90 response window; HEK293 expressing CHT LV-AA mutant; choline added at its EC20 | activation, % at 10 µM | 91% of 2,500 active | AID 504833;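 active = primary screen active, with duplicate mean activation above negative control mean plus 3 SD, cut at about 11% in these data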
HEK293 MP dye = counter-screen for CHT activators: effect in parental HEK293 cells. shares compounds with CHT PAM. membrane potential dye fluorescence (FDSS); measured after EC20 choline addition. ratio readout change at 10 µM, hits read low. 62% of 2,500 active;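 active = duplicate-averaged ratio beyond 3 SD from buffer wells, up or down, though filed actives are nearly all decreases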
* hit, by the source's call; i = inactive; · = no result shown. Shown are actives, neighbours in structure and some others; about 2.3% of the full set was active somewhere.

SMILES	CHT block	TMEM16A act	CHT PAM	TMEM16A inh	CHT act confirm	HEK293 MP dye
Cc1nc(SCC(=O)N2CCN(c3ccccn3)CC2)c(C#N)c(C)c1C	·	i	·	·	·	·
COc1ccccc1NC(=O)c1ccc(NS(=O)(=O)c2ccc(F)c(Cl)c2)cc1	i	i	i	i	·	·
COc1ccc(S(=O)(=O)N2CCOCC2)cc1NC(=O)CSc1nnc(C2CC2)n1N	i	i	i	i	·	·
COc1ccc(NC(=O)C(c2ccccc2)N2CCN(c3ccccn3)CC2)cc1Cl (stereo unspecified)	i	i	7.9*	i	22*	i
Cc1nn(-c2ccccn2)c2nc(-c3cccs3)cc(C(=O)NCc3ccco3)c12	i	i	i	i	19*	i
Cc1ccc(S(=O)(=O)c2c(N)n(CCC(C)C)c3nc4ccccc4nc23)cc1	i	i	i	i	·	·
Cn1c(N)c(C(=O)COC(=O)c2ccc(Cl)nc2)c(=O)n(C)c1=O	i	i	7.5*	i	22*	-31*
CN1CCC(=NNc2ncnc3sc4c(c23)CCCC4)CC1	i	i	i	i	·	·
COc1cccc(CNC(=O)c2nnn(CC(=O)Nc3cccc(C)c3)c2N)c1	i	i	i	i	·	·
O=S(=O)(c1ccccc1)c1nc(-c2ccccc2)oc1N1CCOCC1	i	i	i	i	·	·
Cc1nc2ccc(Br)cc2c2c1CC(CBr)O2 (stereo unspecified)	i	i	i	i	·	·
Cc1ccc(N2CC(NS(=O)(=O)c3cc(F)ccc3F)CC2=O)cc1C (stereo unspecified)	i	i	i	i	·	·
CCN(CC)C1=CC(=[N+]2CCCC2)CC(C)(C)C1	i	i	i	i	46*	i
COc1ccc(-c2nnnn2C(C)C)cc1S(=O)(=O)Nc1ccccc1	i	i	i	i	·	·
Cc1cc(OCC(=O)NCCN2CCOCC2)c2c(C)c(C)c(=O)oc2c1	i	i	i	i	56*	-54*
Clc1ccc(C[n+]2cc(-c3ccccc3)n3c2CCC3)cc1Cl	i	i	7.8*	i	18*	-27*
CCN(CC(=O)Nc1ccccc1C(F)(F)F)C(=O)CCOc1ccc(C)cc1	i	i	i	i	7	i
Cc1cccc(OCCSc2nc3ncnc(N)c3[nH]2)c1	i	i	i	i	·	·
Cc1ccc(Nc2cc(C)c3ccc(O)cc3n2)cc1C	i	i	i	i	·	·
CC(C)NC(=O)N(C)C[C@H]1Oc2c(NS(=O)(=O)c3ccccc3)cccc2C(=O)N([C@H](C)CO)C[C@@H]1C	·	i	·	·	·	·
Cc1c(C(=O)N/N=C/c2cccnc2)sc(=S)n1C	i	i	i	i	41*	-41*
O=S(=O)(Nc1cc(S(=O)(=O)N2CCOCC2)ccc1N1CCOCC1)c1ccc2c(c1)OCCO2	i	i	i	i	·	·
CCC(Sc1nc2cc(OC)c(OC)cc2c(=O)n1Cc1ccc(OC)cc1)C(=O)NCCOC (stereo unspecified)	i	i	6.6*	i	4	i
N=c1c2c3c(sc2ncn1Cc1ccccc1)CCCC3	i	i	i	i	·	·
c1ccc(-c2ccccc2OCCCN2CCCC2)cc1	i	i	i	i	2	i
SMILES	CHT block	TMEM16A act	CHT PAM	TMEM16A inh	CHT act confirm	HEK293 MP dye
Cc1cccc(S(=O)(=O)N2CCN(Cc3ccc4c(c3)OCO4)CC2)c1	i	i	i	i	·	·
O=C(N/C(=C/c1cccs1)c1nc2ccccc2[nH]1)c1ccccc1	i	i	i	i	·	·
CCOC(=O)c1ccc(NC(=O)Nc2ccon2)cc1	i	i	i	i	30*	i
CCN(CC)C(=O)C(=O)c1cn(CCOc2ccccc2)c2ccccc12	i	i	i	i	7	i
Cc1cc(=O)[nH]c(SCC(=O)Nc2ccnc3ccccc23)n1	i	i	i	i	31*	-51*
CC(C)CC(c1nnnn1C(C)C)N1CCN(c2cccc(Cl)c2)CC1 (stereo unspecified)	i	i	i	i	26*	i
COc1ccc(C(=O)CNC2=NCCC2)cc1	i	i	8.2*	i	57*	-47*
CC(C)CSc1nsc(N)n1	i	i	i	i	27*	i
Cc1ccc2c(c1)S/C(=C/c1ccc[n+](C)c1)N2CCO	i	i	7*	i	34*	-49*
Cc1cc(Nc2ccccc2O)c2ccccc2n1	i	i	6.7*	i	39*	-37*
N#CCSc1nnc2sc3ccccc3n12	i	i	i	i	·	·
CCc1ccc(-c2csc3[n+]2CCN3C(C)=O)cc1	i	i	i	i	41*	i
O=C(CCN1N=C(c2ccccc2)CCC1=O)NCCCN1CCOCC1	i	i	i	i	·	·
CC(C)Sc1nc(N)c2c3c(sc2n1)CN(C)CC3	i	i	i	i	31*	-44*
c1ccc2c(c1)CCCN2Cc1nnnn1CC1CCCO1 (stereo unspecified)	i	i	i	i	·	·
CC(=O)c1cccc(NC(=O)c2cc3ccccn3n2)c1	i	i	i	i	35*	-27*
CCN1CCN(C(=O)C(=O)c2cn(CC(=O)N(CC)CC)c3ccccc23)CC1	i	i	i	i	44*	i
Nc1ccc(Br)c[n+]1Cc1cccc2cccnc12	i	i	i	i	34*	-46*
CCCn1c(=N)c(C#N)cc2c(=O)n3ccccc3nc21	i	i	7*	i	48*	-64*
O=c1[nH][nH]c2ccccc2c1=O	i	i	i	i	·	·
COc1ccc2c(c1)c(C(=O)CN1CCCCC1)c(C)n2C	i	i	i	i	44*	-51*
CCOC(=O)c1c(CNc2ccncc2)n(C)c2cc(Br)c(O)cc12	i	i	11*	i	52*	-51*
COc1cccc(COCC(O)CN2CCC(C(N)=O)CC2)c1 (stereo unspecified)	i	i	i	i	·	·
CC1=NN(c2ccccc2)C(=O)C1(C)C	i	i	i	i	·	·
COc1ccc(OCc2cccc(C(=O)NN)c2)cc1	i	i	i	i	·	·
